Screens: PubChem, Sanford-Burnham Center for Chemical Genomics
Sampled rows, rich in hits. Any-hit rate of the full collection: about 3%.
SENP8 block-1 – SENP8 protease inhibition. inhibition, % at 10 µM. 330,000 tested, 1.2% active. Q96LD8. purified SENP8, Z-RLRGG-aminoluciferin cleavage, luminescence; in the data active = inhibition above about 50%
Target sequence (Q96LD8 whole entry, looked up): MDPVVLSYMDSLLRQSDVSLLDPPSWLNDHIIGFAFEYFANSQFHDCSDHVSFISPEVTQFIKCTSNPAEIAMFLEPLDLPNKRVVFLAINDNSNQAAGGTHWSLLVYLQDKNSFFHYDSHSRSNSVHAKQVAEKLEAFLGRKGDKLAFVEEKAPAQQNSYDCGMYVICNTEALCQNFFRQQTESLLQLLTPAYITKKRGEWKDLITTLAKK
PPC-1+TRAIL kill – compounds killing PPC-1 cancer cells with TRAIL present (potentiator screen, no TRAIL-free arm); PPC-1 cells + TRAIL, ATPLite viability luminescence; cell killing (% activity), % at 4 µM or 5 µM; 220,000 tested, 0.41% active; AID 1443;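 active = cell killing above 50% in the first pass at 4 µM, then a duplicate retest at 5 µM averaging 50% or more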;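 note: plate controls were cells with TRAIL plus DMSO for no effect and medium-only wells lacking cells for full effect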
SENP8 block-2 – blocks human SENP8 cleavage of Nedd8 substrate; recombinant SENP8, Nedd8 substrate fluorescence; inhibition, % at 20 µM; 360,000 tested, 0.64% active; in the data active = inhibition mostly above about 40%, no sharp cut-off; inactive = mostly below about 27%
SENP6 inh – blocks the human protease SENP6; Q9GZR1; Recombinant SENP6 catalytic domain, aminoluciferin luminescence; inhibition, % at 10 µM; 330,000 tested, 1.8% active; AID 2599;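 active = inhibition above about 50% at the single tested dose, limit read from the data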;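 note: plate controls were DMSO wells with enzyme for no effect and DMSO wells lacking enzyme for full effect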
TRAIL sens C8 – sensitizes caspase-8 expressing cells to TRAIL; NB7+C8 cells + TRAIL, ATPlite viability luminescence; inhibition (viability loss, TRAIL sensitization), % at 10 µM; 360,000 tested, 1% active;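 active = compounds causing at least 50% loss of cell viability in the single-dose screen, relative to plate controls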
SENP7 inh – blocks the human protease SENP7 | Q9BQF6 | recombinant SENP7, Z-RLRGG-aminoluciferin luminescence, 40 min | inhibition, % at 5 µM | 330,000 tested, 1.5% active;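 active = inhibition above about 50% at the single test dose, limit read from the data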;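 note: plate controls were DMSO with enzyme for no effect and no enzyme buffer wells for full effect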
Target sequence (Q9BQF6 706-1050 limits assumed): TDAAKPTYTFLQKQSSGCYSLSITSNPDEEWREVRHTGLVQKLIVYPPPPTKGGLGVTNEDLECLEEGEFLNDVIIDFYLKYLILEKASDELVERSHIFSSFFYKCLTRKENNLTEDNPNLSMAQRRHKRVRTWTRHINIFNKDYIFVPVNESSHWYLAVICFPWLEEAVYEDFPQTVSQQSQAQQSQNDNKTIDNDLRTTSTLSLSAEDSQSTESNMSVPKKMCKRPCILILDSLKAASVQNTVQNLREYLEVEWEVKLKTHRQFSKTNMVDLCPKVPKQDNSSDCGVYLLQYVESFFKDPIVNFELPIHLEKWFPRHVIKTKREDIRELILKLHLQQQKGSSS
An asterisk follows results filed as active; · = not tested or not shown.

SMILES	SENP8 block-1	PPC-1+TRAIL kill	SENP8 block-2	SENP6 inh	TRAIL sens C8	SENP7 inh
Cc1ccsc1/C=N/NC(=O)c1cccs1	5.2	31.5	-23.3	15.5	-3.7	19.7
CCN(CC)S(=O)(=O)c1ccc(NC(=O)Nc2cccc(C(F)(F)F)c2)cc1	-0.3	1.7	17.7	4.6	68.7*	3.7
NC(=O)NC(CC(=O)NCc1ccc2c(c1)OCO2)c1ccccc1Cl (configuration not stated)	4.5	·	4.5	-6.8	-3.0	-5.1
CC[C@]12c3[nH]c4ccc(Cl)cc4c3CCN1C(=O)[C@@H](CC(=O)NCc1cccc(C(F)(F)F)c1)C[C@@H]2C(=O)N1CCN(C(=O)c2ccco2)CC1	·	·	2.2	·	61.4*	-0.5
O=C(C[C@H]1C/C=C\C[C@H](NC(=O)OCC2c3ccccc3-c3ccccc32)C(=O)O[C@H](c2ccccc2)CNC1=O)N[C@H](CO)Cc1ccccc1	-8.6	·	2.2	-10.9	84.7*	-0.2
Cc1ccc(C(=O)Nc2ncc([N+](=O)[O-])s2)cc1	·	·	19.9	·	77.4*	·
CNC1=C(N(C(C)=O)c2ccc(Br)cc2)C(=O)c2ccccc2C1=O	·	68.2*	84.5*	·	92.2*	·
Cc1cc(N/N=C/c2ccc(O)cc2O)nc(-n2nc(C)cc2C)n1	·	55.0*	-26.6	·	35.6	·
COc1ccc(CS(=O)(=O)/C(Cl)=C(/Cl)C(=O)Nc2ccc(OC)nc2)cc1	0.6	16.1	13.9	-2.5	89.5*	3.0
Oc1cccc2ccc(Nc3ccccn3)nc12	-13.5	-3.9	-89.4	3.1	83.5*	-7.0
COc1ccc(CNC(=O)COC(=O)c2ccc(OCC3CCCO3)cc2)cc1 (configuration not stated)	-3.5	·	5.5	-5.9	17.2	7.6
CCOc1cc(-c2nc3ccccc3s2)ccc1O	3.6	17.6	-420.6	27.3	-13.5	10.5
O=C1C=C(N2CCN(c3ccccn3)CC2)C(=O)c2c(O)ccc(O)c21	·	·	76.3*	·	50.3*	·
CC(C)c1ccc(/C=C2\SC(=O)N(CC(=O)NC3C=CS(=O)(=O)C3)C2=O)cc1 (configuration not stated)	-31.8	·	10.8	0.6	53.9*	7.0
COc1cc(OC)c(OC)cc1/C=N/NC(=O)CCc1c(C)n[nH]c1C	-1.0	-12.4	-480.5	-4.3	-2.8	1.7
O=[N+]([O-])/C=C/c1c(OCc2ccccc2)ccc2ccccc12	-3.6	-17.4	4.7	20.0	60.3*	5.6
CCCCn1c(=O)[nH]c(=O)c2c1nc(Cn1ncc(Cl)c(Cl)c1=O)n2CCC	-0.4	·	-97.4	13.8	95.3*	-2.9
N#Cc1nc(NCC(F)F)nc(Nc2cc(F)cc(F)c2)n1	-8.8	·	2.1	-19.9	50.1*	-6.5
CC(=O)[C@H]1[C@H]([C@H](O)[C@H](O)CO)O[C@](O)(C(=O)O)C[C@@H]1O	5.7	·	39.7	8.1	-3.7	-10.0
O=C(NCCc1ccccc1)[C@@H]1CC=C[C@@H]2CCN(C3CCCCC3)C(=O)[C@@H]21	-8.8	·	2.2	-7.0	3.8	0.2
NC(=S)NN=C1c2cc(OCCN3CCOCC3)ccc2-c2ccc(OCCN3CCOCC3)cc21	4.9	·	18.3	9.2	84.5*	1.1
O=c1[nH]c(S)c(/C=C2\C=Nc3ccccc32)s1	11.2	18.2	51.7*	24.8	-4.0	10.6
O=C1Nc2cc(C(=O)NCCN3CCCCCC3)ccc2S/C1=C/c1ccccc1F	·	·	-62.6	·	52.3*	·
O=c1c2ccccc2oc2ccc(NCCCn3ccnc3)cc12	14.2	·	-9.9	31.8	50.4*	25.8
CCC1(c2ccccc2)NC(=O)N(CC(=O)N(CC(=O)Nc2ccccc2C(F)(F)F)Cc2ccco2)C1=O (configuration not stated)	-4.3	·	3.4	2.2	-15.7	1.1
SMILES	SENP8 block-1	PPC-1+TRAIL kill	SENP8 block-2	SENP6 inh	TRAIL sens C8	SENP7 inh
CCOC(=O)C1=C(C)OC(=Cc2ccc(OC)cc2)C1=O	·	·	-145.6	·	69.7*	·
Cc1ccc(CN2C(=O)C(C)Sc3ccc(C#N)cc32)cc1 (configuration not stated)	·	·	6.6	·	-13.3	·
Cc1cccc(N=Nc2c(C)[nH]n(C(N)=S)c2=O)c1C	65.4*	-4.2	·	76.5*	·	39.4
Cc1cc(C)cc(NC(=O)Nc2ccc3ccccc3n2)c1	1.8	-1.5	19.1	1.8	-36.3	2.9
CCCCC[C@@H](C)N1C[C@H](COCc2ccccc2)Oc2cc(N3CC[C@@H](N(C)C)C3)ccc2S1(=O)=O	·	·	0.4	·	76.6*	·
CCOC(=O)CSC1=NC(=O)/C(=C/c2ccc(Br)cc2)S1	42.5	-26.3	10.7	39.7	17.4	37.8
O=C(c1ccncc1)N(Cc1cc2ccccc2[nH]c1=O)C1CCCCC1	-6.4	12.5	-11.9	1.9	76.1*	4.6
CC(=O)Nc1ccc(NC(=O)CSc2nnc(NC(=O)Cc3ccc(F)cc3)s2)cc1	6.7	·	7.9	7.2	2.1	1.9
C=CCN([C@H](C(=O)OC)C(C)C)S(=O)(=O)CCNCc1ccccc1	·	·	11.2	·	-0.9	·
COc1ccc(OC)c(NC(=O)CSc2nncc(=O)n2N)c1	0.9	·	0.8	0.7	-1.5	-5.9
Cc1ccc(Nc2nc(=O)c3cc([N+](=O)[O-])ccc3s2)cc1	-0.3	-9.3	32.6	-9.3	4.1	-3.7
N#Cc1cc(N)ccc1Sc1ccc(Cl)cc1	-3.9	18.9	-453.1	-0.6	-9.4	-6.2
CC1CC(=O)c2c(cc3c(-c4c(O)cc(O)c5c(O)c6c(cc45)OC(C)CC6=O)c(O)cc(O)c3c2O)O1 (configuration not stated)	22.1	14.3	71.2*	41.0	87.8*	25.8
CCCNC(=O)OC1CC2CC1[C@H]1CCCCN1C2=O (some centres not stated)	·	·	18.8	·	-11.2	·
CN(C)c1ccc2c(=O)cc[nH]c2c1	·	·	-392.8	·	-5.1	·
O=C(NCC1CCCO1)C(c1ccccn1)N(Cc1ccccc1Cl)C(=O)CN1C(=O)c2ccccc2S1(=O)=O (configuration not stated)	-0.3	5.2	11.8	-11.4	-4.4	-9.9
CC(=O)c1cccc(NC(=O)c2ccc(OC3CSC3)cc2)c1	4.6	·	6.7	-12.6	5.4	40.3
CCC(=O)NCc1cc(-c2nn(C)c(=O)c3ccccc23)ccc1C	-7.0	-16.6	21.1	-18.5	14.4	-6.2
Cc1c(C(=O)c2ccc(F)cc2F)c2ccccn2c1CCc1ccccn1	·	·	36.3	·	-15.3	·
CCC1CCCCN1CCCNC(=O)c1ccc2c(c1)N(Cc1ccc(F)cc1)C(=O)c1ccccc1S2=O (configuration not stated)	-1.6	·	22.2	-6.1	16.9	-8.9
Clc1ccc(SCc2cn3ccsc3n2)cc1	-8.9	10.5	18.3	14.4	10.3	14.2
CC(C)COCc1ccc(O)c2ncccc12	0.8	14.0	12.9	-5.2	51.7*	-0.3
COc1ccc(CN(C)CC(=O)Nc2cccc(S(=O)(=O)N(C)c3ccccc3)c2)c(OC)c1	6.6	·	15.0	0.1	4.4	9.3
CSCCC(NC(=O)c1ccccc1)C(=O)NCCCn1nc(C)cc1C (configuration not stated)	-1.0	·	10.5	9.5	10.5	0.1
